In PubChem BioAssay AID1159580 (chemical genetic matrix, 2015):
Screen size: about 5,500 compounds; about 2,000 (36%) were called active. Not shown: some 18% with an inconclusive outcome. Some of the results follow. Unmarked numbers belong to inactive results. Cut-off read from the data, not from the text of the source: active = normalized growth mostly below about 0.91 (no sharp cut-off); inconclusive = no clear call, values can overlap the other calls; inactive = mostly above about 0.92.

Assay: chemical genetic growth profiling, strain panel (AID 1159580);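 note: tested at 20 µM; growth read once vehicle control cultures reached saturation at 30 °C; 1 = growth at the plate median or of vehicle wells; lower values mean less growth of the strain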
Settings: growth OD
[1] = S. cerevisiae deletion strains, locus YAL013W, strain DEP1, hits give low values
[2] = S. cerevisiae deletion strains, locus YBR229C, strain ROT2, hits give low values
[3] = S. cerevisiae deletion strains, locus YDL101C, strain DUN1, hits give low values
[4] = S. cerevisiae deletion strains, locus YDR150W, strain NUM1, hits give low values
[5] = S. cerevisiae deletion strains, locus YEL061C, strain CIN8, hits give low values
[6] = S. cerevisiae deletion strains, locus YGR078C, strain PAC10, hits give low values
[7] = S. cerevisiae deletion strains, locus YHR030C, strain SLT2, hits give low values
[8] = S. cerevisiae deletion strains, locus YHR087W, strain rtc3, hits give low values
[9] = S. cerevisiae deletion strains, locus YJR043C, strain POL32, hits give low values
[10] = S. cerevisiae deletion strains, locus YJR075W, strain HOC1, hits give low values
[11] = S. cerevisiae deletion strains, locus YLR039C, strain RIC1, hits give low values
[12] = S. cerevisiae deletion strains, locus YLR058C, strain SHM2 (second series), hits give low values
[13] = S. cerevisiae deletion strains, locus YLR085C, strain ARP6, hits give low values
[14] = S. cerevisiae deletion strains, locus YLR262C, strain YPT6, hits give low values
[15] = S. cerevisiae deletion strains, locus YML094W, strain GIM5, hits give low values
[16] = S. cerevisiae deletion strains, locus YMR219W, strain ESC1, hits give low values
[17] = S. cerevisiae deletion strains, locus YMR263W, strain SAP30, hits give low values
[18] = S. cerevisiae deletion strains, locus YNL128W, strain TEP1, hits give low values
[19] = S. cerevisiae deletion strains, locus YNL153C, strain GIM3, hits give low values
[20] = S. cerevisiae deletion strains, locus YNL298W, strain CLA4 (second series), hits give low values
[21] = S. cerevisiae deletion strains, locus YNL322C, strain KRE1, hits give low values
[22] = S. cerevisiae deletion strains, locus YNR030W, strain Alg12, hits give low values
[23] = S. cerevisiae deletion strains, locus YPL055C, strain LGE1, hits give low values
[24] = S. cerevisiae deletion strains, locus YPL241C, strain CIN2, hits give low values
[25] = S. cerevisiae deletion strains, locus YPR135W, strain CTF4, hits give low values

Compound: COc1ccc(-c2ccc(C=C(C#N)C#N)s2)cc1
- normalized growth [1]: 0.946
- normalized growth [2]: 0.918 (active)
- normalized growth (S. cerevisiae deletion strains, locus YCL061C, strain MRC1, hits give low values): 0.95
- normalized growth [3]: 0.95
- normalized growth [4]: 0.967
- normalized growth [5]: 0.922
- normalized growth [6]: 0.925 (active)
- normalized growth [7]: 0.943
- normalized growth [8]: 0.939
- normalized growth [9]: 0.958
- normalized growth [10]: 1.01
- normalized growth [11]: 0.757 (active)
- normalized growth [12]: 0.971
- normalized growth [13]: 0.912
- normalized growth [14]: 0.832
- normalized growth [15]: 0.899
- normalized growth [16]: 0.969
- normalized growth [17]: 0.974
- normalized growth [18]: 0.977
- normalized growth [19]: 0.938
- normalized growth [20]: 0.895
- normalized growth [21]: 0.964
- normalized growth [22]: 0.903
- normalized growth [23]: 0.932
- normalized growth [24]: 1.07
- normalized growth [25]: 0.948

Compound: COc1ccc(-n2c(-c3ccc(C)cc3)csc2=N)cc1
- normalized growth [1]: 0.996
- normalized growth [2]: 1
- normalized growth [3]: 1
- normalized growth [4]: 1.02
- normalized growth [5]: 0.97
- normalized growth [6]: 1
- normalized growth [7]: 1.05
- normalized growth [8]: 0.995
- normalized growth (S. cerevisiae deletion strains, locus YJL187C, strain SWE1, hits give low values): 0.985
- normalized growth [9]: 1.01
- normalized growth [10]: 1.01
- normalized growth [11]: 1.01
- normalized growth [12]: 1
- normalized growth [13]: 0.918
- normalized growth [14]: 1
- normalized growth [15]: 0.996
- normalized growth [16]: 1.01
- normalized growth [17]: 1.03
- normalized growth (S. cerevisiae deletion strains, locus YMR307W, strain GAS1, hits give low values): 1.03
- normalized growth [18]: 0.992
- normalized growth [19]: 1.03
- normalized growth [20]: 0.983
- normalized growth [21]: 1
- normalized growth [22]: 0.988
- normalized growth [23]: 1.03
- normalized growth [24]: 1.01
- normalized growth [25]: 1.24
- normalized growth (S. cerevisiae strains, strain wild type, hits give low values): 0.994
